FLuc modulator: inhibits or activates purified firefly luciferase, miR-21 counter-screen; purified FLuc, Km substrates, luminescence inhibition; Potency, µM (top dose mostly 57.5 µM), usual class: inhibitors; 360,000 tested, 6.9% active; note: nearly all actives have a fitted effect of over 55% in size
Target sequence (P08659 whole entry, looked up): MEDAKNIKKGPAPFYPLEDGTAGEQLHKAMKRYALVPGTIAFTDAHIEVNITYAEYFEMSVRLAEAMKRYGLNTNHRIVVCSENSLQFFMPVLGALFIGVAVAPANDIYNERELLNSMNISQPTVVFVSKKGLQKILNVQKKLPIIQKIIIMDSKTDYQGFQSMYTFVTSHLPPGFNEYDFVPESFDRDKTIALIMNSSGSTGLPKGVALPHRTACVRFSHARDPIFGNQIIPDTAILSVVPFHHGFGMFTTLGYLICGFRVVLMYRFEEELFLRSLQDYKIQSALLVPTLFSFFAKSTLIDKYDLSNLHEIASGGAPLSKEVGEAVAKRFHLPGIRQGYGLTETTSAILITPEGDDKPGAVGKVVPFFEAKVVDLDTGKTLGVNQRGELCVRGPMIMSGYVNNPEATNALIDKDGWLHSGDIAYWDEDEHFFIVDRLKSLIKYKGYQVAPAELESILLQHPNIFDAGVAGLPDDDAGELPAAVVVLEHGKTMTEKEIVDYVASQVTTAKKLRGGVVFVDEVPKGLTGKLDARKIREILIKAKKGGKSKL
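Purified P. pyralis luciferase, 10 nM final, with Km-level 10 uM D-luciferin and 10 uM ATP in 50 mM Tris acetate pH 7.5, 10 mM Mg acetate, 0.01% Tween-20, 0.05% BSA; 6-point qHTS titration about 60 µM downward; luminescence read.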
Rab9 prom act: Rab9 promoter activation | Huh7 Rab9 promoter-luciferase reporter, luminescence, 24 h | Potency, µM (top dose mostly 9.22 µM), actives largely listed as activators | 320,000 tested, 2.8% active | AID 485297; note: nearly all actives have a fitted effect of over 60% in size
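Huh7 reporter line, Rab9 promoter upstream of luciferase. Compound exposure 24 h at 37 °C in reduced-serum medium with 10% FBS. Read-out: luminescence.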
ELG1 repair inh: blocks ELG1-dependent DNA repair in HEK293T cells | HEK293T ELG1-luciferase reporter, luminescence, 16 h; DNA damage induced by 5-fluorouridine | Potency, µM (titrated, usually from 46.1 µM), usual class: inhibitors | 330,000 tested, 2.3% active | AID 504467; note: nearly all actives have a fitted effect of over 55% in size
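Quantitative HTS, concentration-response format. 2,000 cells/well co-treated with 5-fluorouridine and compound, 16 hr in 5% CO2 at 37 °C; ONE-Glo luminescence read after 30 min.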
SMN2 splice up: increases expression of the SMN2 splice variant | HEK293 SMN2-luciferase splicing reporter, luminescence, 30-36 h | 210,000 tested, 2.8% active | Potency, µM (series often up to 46.1 µM), actives largely listed as activators; note: nearly all actives have a fitted effect of over 55% in size
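HEK293 cells carry an SMN2 […]–luciferase reporter in which exon 7 inclusion puts luciferase in frame. Cells were plated 10-12 h before compound addition, then incubated 30-36 h at 37C. ONE-Glo luminescence was read; sodium butyrate at 4.5 mM final served as control.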
ELG1 genotoxic: inducers of genotoxicity in HEK293T ELG1-luciferase cells; HEK293T ELG1-luciferase reporter, luminescence, 16 h; Potency, µM (doses to about 46 µM), actives largely listed as activators; 330,000 tested, 1.3% active; AID 504466; note: nearly all actives have a fitted effect of over 60% in size
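Step 1: seed 2,000 HEK293T ELG1-luciferase cells per well. Step 2: add compound or DMSO, incubate 16 hr at 37 °C. Step 3: ONE-Glo, 30 min at room temperature, read luminescence.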
NPC1 prom act: activates the NPC1 promoter; Huh7 NPC1 promoter luciferase reporter, 24 h; Potency, µM (highest dose often 9.22 µM), hits mostly activators; 320,000 tested, 2.4% active; note: nearly all actives have a fitted effect of over 60% in size
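Cells: Huh7 expressing luciferase under the NPC1 promoter, 1500/well. Seeded 2 h, compound added, incubated 24 h at 37 °C. Luciferase reagent, 10 min ambient, then luminescence.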
Hits are given with their value; 0 = inactive; ? = inconclusive; - = not tested or not shown; [ ] = another dose, or the depositor's remark. Most compounds without a hit are left out; they make up all but 9.4% or so of the library. Calls come from the whole dose curve; as a rule, active = well fitted curve in the direction sought with a large enough effect; inconclusive = small, poorly fitted or top-dose-only effect, or another doubt; inactive = no such curve, though single readings can be large; an effect the other way counts as inactive or inconclusive.

SMILES | FLuc modulator | Rab9 prom act | ELG1 repair inh | SMN2 splice up | ELG1 genotoxic | NPC1 prom act
Cc1cccc(NC(=O)CSc2nccn2Cc2ccc(F)cc2)c1C | 0 | - | - | - | - | -
CCSc1ncc(Cl)c(C(=O)Nc2ccc(S(=O)(=O)N3CCCCC3)cc2)n1 | 0 | - | - | 0 | - | -
S=c1[nH]nc(-c2cc(-c3ccccc3)n[nH]2)n1/N=C/C=C/c1ccccc1 | 6.7µM | 0 | ? | - | 0 | 0
CN(C)/C=C/C(=O)c1cnc(-c2ccc(Cl)cc2)s1 | 2.7µM | 0.5µM | ? | 10µM | ? | 1µM
Cc1cccc(NC(=O)c2sc3nc4c(cc3c2N)CN(C(C)C)CC4)c1 | 0 | - | - | 0 | - | -
C/C(=N\Nc1nnc(-c2ccccc2)c(-c2ccccc2)n1)c1cccc([N+](=O)[O-])c1 | 13.5µM | 0 | ? | 0 | 20.6µM | 0
COc1cccc(CNC(=O)CCc2c(C)c3cc4c(C)coc4cc3oc2=O)c1 | 0 | - | - | 0 | - | -
Cc1nn(-c2ccc(N3CCCCC3)nn2)c(C)c1CCC(=O)Nc1cccc(F)c1 | 4.78µM | 3.98µM | ? | - | ? | 2.82µM
CC(=O)N1c2ccc(S(=O)(=O)N3CCC(C(=O)N4CCN(c5ccccc5F)CC4)CC3)cc2CC1C (stereo not drawn) | 0 | 0 | 21µM | - | 0 | 0
CCN(CC)S(=O)(=O)c1cc(NC(=O)C(C)OC(=O)c2[nH]c(C)c(C(C)=O)c2C)ccc1C (stereo not drawn) | 0 | 0 | 10µM | 0 | 0 | 0
O=C(Nc1ccc2c(c1)OCCO2)c1ccc(CN2CCOCC2)cc1 | 11µM | 3.5µM | ? | 0 | 0 | 0
Cc1nc2cc(NCc3ccccc3O)ccc2n1Cc1ccccc1 | 24µM | 0 | ? | - | 0 | 0
COc1ccccc1C(=O)NNC(=O)c1ccc(Br)o1 | 17µM | 0 | ? | - | ? | ?
COC(=O)c1ccc(N2NC(=O)/C(=C/c3ccc(OC)c(OC)c3)C2=O)cc1 | ? | 0 | 0 | - | 0 | 0
CN(C)CN1CSC(=S)N(CN(C)C)C1 | - | - | - | 0[9.22 µM] | - | -
Cc1cc(C)c(Cn2c3ccccc3c3cnn(CC(=O)NCC(C)c4ccccc4)c(=O)c32)c(C)c1 (stereo not drawn) | 0 | - | - | 0 | - | -
O=C1c2cccc(OCC(=O)N3CCCc4ccccc43)c2CCN1Cc1cccnc1 | 0 | 0 | 7.3µM | 0 | 0 | 0
CCN(CC)C(=O)CSc1nnc2sc3ccccc3n12 | 0 | 0 | ? | 0 | 0 | 0
Cc1nc2ccn(Cc3cccnc3)c(=O)c2cc1C(=O)N1CCN(c2ccc(F)cc2)CC1 | 0 | - | - | - | - | -
N#Cc1ccc(N=c2ssnc2Cl)cc1 | 15.1µM | 0 | ? | 0 | 0 | 0
CC(C)(C)C(=O)Nc1ccccc1C(=O)Nc1ccccn1 | 0 | 0 | 0 | 0 | 0 | 0
CCOC(=O)c1ccc(NC(=O)CSc2nc(-c3ccc(F)cc3)cc(C(F)(F)F)c2C#N)cc1 | 0 | - | - | 0 | - | -
CCc1ccccc1NC(=O)Cn1c(=O)nc(-c2ccccc2)c2ccccc21 | 0 | - | - | - | - | -
COc1ccc(C(=O)N2CCN(c3ccc(C)cc3)CC2)cc1OC | 0 | 0 | 0 | 0 | 0 | 0
CCN(CC)S(=O)(=O)c1ccc(Cl)c(NC(=O)COC(=O)c2c(C)noc2C)c1 | 0 | 0 | 18µM | 0 | 0 | 0
SMILES | FLuc modulator | Rab9 prom act | ELG1 repair inh | SMN2 splice up | ELG1 genotoxic | NPC1 prom act
Cc1c(C(=O)O)sc2nc(/C=C/c3cccc(O)c3)[nH]c(=O)c12 | 16.9µM | 0[1.84 µM] | 0 | - | 0 | 0
Cc1ccc2c(c1)cc1c(=O)n(CC(=O)NCc3ccco3)nc(C)n12 | 0 | - | - | 0 | - | -
Cc1cc(C(=O)Nc2sc(C)c(C)c2C#N)no1 | 19µM | 0 | ? | - | 11µM | 0
NNC(=O)Cn1c(COc2ccc(Cl)cc2)nc2ccccc21 | 12µM | 0 | ? | 0 | 0 | 0
CCOC(=O)c1c(NC(=O)/C=C/c2ccccc2)sc2c1CCCC2 | 0 | - | - | 0 | - | -
CC(C)Cn1c(-c2ccc(Br)o2)n[nH]c1=S | 0 | 0 | 0 | 0 | 0 | 0
Cc1cc(C=C2C(=O)c3ccccc3C2=O)c(C)n1-c1cccc(C(=O)O)c1 | 4.78µM | 2.51µM | ? | 0 | 0 | 0
O=C(Nc1cccc(Cl)c1)c1cnccn1 | 0 | 0 | 0 | - | 0 | 0
Brc1csc(/C=N/Nc2nc3ccccc3s2)c1 | 1.2µM | 3.16µM | ? | 2.82µM | ? | 5.01µM
CCCN1C(=O)c2ccc(C(=O)Nc3cc(C)ccc3O)cc2C1=O | 3.4µM | ? | ? | - | ? | 2.2µM
CN1C=CC=C/C1=C1/N=C(c2ccccc2)OC1=O | ? | 3.2µM | 0 | ? | 0 | ?
CCCCOC(=O)Nc1ccc(C(N)=O)cc1 | 15µM | ? | ? | ? | 23µM | ?
O=C(Cn1c(=O)n(-c2ccccc2)c(=O)c2c3c(sc21)CCCC3)Nc1ccc(F)cc1F | 0 | - | - | 0 | - | -
CC(Sc1nnc(Nc2ccccc2)s1)C(=O)Nc1nc(-c2ccccc2)cs1 (stereo not drawn) | 0 | 0 | 0 | 4µM | 0 | 0
O=C(c1cc(-c2ccco2)nc2ccccc12)N1CCN(c2ccc(F)cc2)CC1 | 19µM | 0 | ? | 0 | 0 | 0
COc1cc(OC)cc(C(=O)N2CCN(C(=O)COc3ccc(C)cc3)CC2)c1 | 23.9µM | - | - | 0 | - | -
O=C1c2oc3ccccc3c(=O)c2C(c2ccc(O)cc2)N1Cc1ccc2c(c1)OCO2 (stereo not drawn) | 0 | - | - | - | - | -
O=C(CCc1nc2ccccc2c(=O)[nH]1)Nc1ccc(F)cc1 | 0 | 0 | ? | ? | 0 | 0
CCOc1ccccc1CNC(=O)c1ccc2nc(N3CCC(C)CC3)sc2c1 | ? | - | - | 0 | - | -
O=S(=O)(c1cccc(C(F)(F)F)c1)n1c(/C=C/c2ccccc2)nc2ccccc21 | 12µM | - | - | - | - | -
O=C(Nc1ccc(Br)cc1F)c1ccc2c(c1)OCCO2 | 0.54µM | 0.13µM | ? | - | ? | 0.28µM
CCCSC(=S)c1c(C)[nH]n(-c2ccccc2)c1=O | ? | 0 | 13µM | - | 0 | 0
N/C(=N\OC(=O)c1cccc([N+](=O)[O-])c1)c1cccnc1 | ? | 0 | ? | 0 | 0 | 0
O=C(/C=C/c1ccccc1Br)c1ccc2c(c1)OCO2 | 12µM | 0 | ? | - | 0 | 0
COC(=O)COc1ccc(NC(=O)c2ccco2)cc1 | 23.9µM | 0 | ? | - | 0 | 0
O=C(CCl)N(c1ccccc1)c1c[nH]c2ccccc12 | 0 | 0 | 21µM | - | 0 | 0
CCOC(=O)c1c(C)n(C)c2ccc(OCC(O)Cn3nc(C)cc3C)cc12 (stereo not drawn) | 0 | 0 | 21µM | 0 | 0 | 0
Cc1ccc(CNC(=O)CN(c2ccc(Cl)cc2Cl)S(=O)(=O)c2ccccc2)cc1 | 0 | - | - | 0 | - | -
COc1ccc(S(=O)(=O)c2c(C(=O)c3ccc(C)c(C)c3)cnc3ccc(C)cc23)cc1 | 0 | - | - | 0 | - | -
